High-throughput results from PubChem BioAssay.
HT1080 IDH1KD tx = HT-1080 IDH1 knockdown cell toxicity (counter line); Potency, µM (series often up to 46.1 µM), most hits filed as cytotoxic; HT-1080 IDH1 knockdown viability, ATP luminescence, 48 h; hit rate 2% among 360,000
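CellTiter-Glo luminescence after 48 h compound exposure at 37 degrees C of IDH1-knockdown HT-1080 cells in 5% FBS RPMI. %Activity scaled between DMSO wells and cell-free media wells, with curves fitted and assigned curve classes.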
S2 tox = viability counter-screen for ATXN expression inhibitors | hit rate 0.49% among 400,000 | Potency, µM (top dose mostly 56.7 µM), actives largely listed as cytotoxic | AID 651635 | S2 cells (HEK-293 line with an ATXN2-luciferase reporter) viability, CellTiter-Fluor protease fluorescence, 24 h; note: nearly all actives have a fitted effect of over 40% in size
ATXN2 expr inh = reduces ATXN2 reporter expression in HEK-293 cells | HEK-293 ATXN2-luciferase reporter, luminescence, 24 h | Potency, µM (series often up to 57 µM), most hits filed as inhibitors | hit rate 0.72% among 360,000; note: nearly all actives have a fitted effect of over 55% in size
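ATXN2-luciferase reporter cells (luciferase flanked by upstream and downstream ATXN2 gene portions) were treated 24 h at 37 °C with compounds at up to 57 uM. SteadyGlo luminescence gave expression; GF-AFC fluorescence gave viability.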
KB-V1 cytotox = KB-V1 MDR subline cytotoxicity. hit rate 3.4% among 400,000. AID 1347076. Potency, µM (titrated, usually from 46.1 µM), hits mostly cytotoxic. KB-V1 MDR cells viability, CellTiter-Glo, 72 h; note: nearly all actives have a fitted effect of over 60% in size
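KB-V1 cells (P-gp-expressing MDR subline of KB-3-1) in phenol-red-free DMEM with 10% FBS were exposed to library compounds over a concentration series for 72 h at 37 degrees C. Viability read by CellTiter-Glo luminescence; concentration-effect curves fitted after normalization.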
HT1080-NT tox = kills 2HG-producing HT-1080-NT fibrosarcoma cells; HT-1080-NT fibrosarcoma viability, CellTiter-Glo ATP luminescence, 48 h; Potency, µM (titrated, usually from 46.1 µM), usual class: cytotoxic; hit rate 1.6% among 360,000; AID 686970;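 note: NT is the 2HG producing partner of a matched IDH1 knockdown line; nearly all actives have a fitted effect of over 55% in size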
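HT-1080-NT fibrosarcoma cells (2HG-overproducing), 750 cells/well in RPMI with 5% FBS, dosed after 2 h and incubated 48 h at 37C. CellTiter-Glo luminescence normalized to DMSO and no-cell wells; concentration-response curves fitted and classed.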
KB-3-1 cytotox = kills parental KB-3-1 adenocarcinoma cells | KB-3-1 viability, CellTiter-Glo ATP luminescence, 72 h | Potency, µM (top dose mostly 46.1 µM), hits mostly cytotoxic | hit rate 1.4% among 400,000; note: nearly all actives have a fitted effect of over 60% in size
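Cytotoxicity measured as CellTiter-Glo luminescence after 72 h at 37 C. Compound titrations were pinned onto drug-naive KB-3-1 parental adenocarcinoma cells grown in DMEM with 10% FBS, and normalized data fitted to concentration-response curves.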
Hits are given with their value; n = inactive; u = inconclusive; x = not tested or not shown; ! = not confirmed by another sample; [ ] = dose if it differs, or a comment. Most compounds without a hit are left out; they make up all but 6.2% or so of the library. Calls come from the whole dose curve; as a rule, active = well fitted curve in the direction sought with a large enough effect; inconclusive = small, poorly fitted or top-dose-only effect, or another doubt; inactive = no such curve, though single readings can be large; an effect the other way counts as inactive or inconclusive.

SMILES | HT1080 IDH1KD tx | S2 tox | ATXN2 expr inh | KB-V1 cytotox | HT1080-NT tox | KB-3-1 cytotox
O=C(Nc1nnc(-c2ccc(F)cc2)o1)c1ccc(S(=O)(=O)N2CCOCC2)cc1 | u | n | u | u | n | 4.1µM
CC(C)(C)c1ccc(C2=CC(c3ccccc3F)n3ncnc3N2)cc1 (centres undefined) | n | x | n | n | n | u
C=CCC[C@@H](Cc1ccc(F)cc1)C(=O)OC[C@@H](Cc1c[nH]c2ccccc12)NC(=O)[C@H](CC=C)CC(=O)N(CCO)Cc1ccccc1 | u | x | u | 21µM | 16µM | u
COc1cccc(-c2cc3c(c(OC)c2)OCCN(S(=O)(=O)c2ccccc2OC(F)(F)F)C3)n1 | x | n | x | x | x | x
COc1ccc2c(c1)c(CC(=O)Nc1nnc(C3CC3)s1)c(C)n2C(=O)c1ccc(Cl)cc1 | u | u | n | u | 23.1µM | u
Cc1ccc(C(c2nnnn2Cc2ccccc2)N2CCN(Cc3ccncc3)CC2)cc1 (centres undefined) | x | x | x | n | x | n
CCOC(=O)c1c(C)c(C(=O)NCc2ccc3c(c2)OCO3)c(C)n1CC | n | n | n | n | n | n
Cc1cnc2c(C)cccc2c1C | x | x | x | n | x | n
Cc1ccc(N2CCN(C(=O)c3cc(S(=O)(=O)N4CCCCC4)c[nH]3)CC2)c(C)c1 | x | n | n | n | x | n
O=c1c2cn[nH]c2nc(SCc2ccc3c(c2)OCCO3)n1-c1ccccc1 | 20.6µM | n | n | u | u | u
CC(C)Oc1ccc(CNC(=O)c2cccc(NC(=O)N3CCSc4ncccc43)c2)cc1 | x | x | x | n | x | n
CCN1CCC(N(Cc2ccc3c(c2)OCO3)C(=O)Nc2cc(Cl)ccc2C(=O)OC)CC1 | x | 16µM | 25µM | u | x | 16µM
N#C/C(=C\c1ccc(N2CCOCC2)o1)c1ccccc1 | 4.47µM | n | n | u | u | n
CC(=O)Nc1cccc(OCc2ccc(S(=O)(=O)Cc3ccccc3)cc2)c1 | n | n | n | 18µM | n | n
CN(C(=O)CSc1nc2ccc(NC(=O)c3cccs3)cc2s1)c1ccccc1 | x | u | u | u | x | n
C=C1CC2C3CCC4=CC(=O)C=C[C@]4(C)[C@@]3(F)[C@@H](O)C[C@]2(C)[C@@]1(O)C(=O)COC(C)=O (some centres undefined) | x | n | x | x | x | x
CCN(CC)S(=O)(=O)c1ccc2oc(C(=O)NCCCN3CCOCC3)c(C)c2c1 | n | n | n | n | n | n
COc1ccc(COC(=O)C2=C(C)NC(=O)NC2c2cccc(OC)c2OC)cc1 (centres undefined) | n | n | n | n | n | n
C[C@@H](NC(=O)c1coc(=O)c(Br)c1)c1ccccc1 | 8.2µM | u | u | u | 9.2µM | 12µM
Cc1c(C(=O)NCc2ccc([N+](=O)[O-])cc2)sc(=O)n1Cc1ccc2c(c1)OCO2 | n | n | n | 15µM | u | n
c1ccc(-c2c(-c3ccccc3)n(Cc3ccco3)c3ncnc(NCCCn4ccnc4)c23)cc1 | 18µM | x | u | u | 18µM | u
O=C(NC(c1ccc(F)cc1)c1ccc2ccccc2n1)C1CCN(CCOc2ccc(Cl)cc2Cl)CC1 (centres undefined) | 12µM | x | u | u | u | u
CCc1cccc(NC(=O)CN2c3ccccc3S(=O)(=O)c3ccccc32)c1 | x | n | n | n | x | n
CC1CCN(c2nc3ccc(C(=O)O)cc3s2)CC1 | n | n | 2.2µM | n | n | n
CCOc1cc2[nH]c(=O)n(CCC(=O)NCCc3ccc(OC)c(OC)c3)c(=O)c2cc1OCC | u | n | n | n | 29µM | n
SMILES | HT1080 IDH1KD tx | S2 tox | ATXN2 expr inh | KB-V1 cytotox | HT1080-NT tox | KB-3-1 cytotox
CCOc1ccc(OCc2cccc(C(=O)O)c2)cc1 | 7.9µM | n | 0.28µM | n | 7.9µM | n
O=C(NCc1ccccc1F)c1cc2ccccn2n1 | x | n | n | n | x | n
CC(C)C[C@@H](CN1CCCC1CN1C(=S)NC[C@@H]1Cc1ccc(O)cc1)N1C[C@H](Cc2ccc(O)cc2)N(CC2CCCCCC2)C1=S (some centres undefined) | u | 28.2µM | u | u | 23.1µM | u
O=C(CCl)NC(Cc1ccccc1)C(=O)OCC(=O)c1ccc(-c2ccccc2)cc1 (centres undefined) | u | 15µM | n | n | n | n
COc1cc(-c2noc(C)n2)cc(OC)c1OC | n | n | n | n | n | n
O=C(Nc1ccn(-c2ccccc2)n1)c1ccc(Cl)cc1 | n | n | n | 18.4µM | n | n
Cc1cc(NC(=O)CN2CCN(C/C=C/c3ccccc3)CC2)c([N+](=O)[O-])cc1C | n | n | n | n | n | n
COc1ccc(-c2cnc(C)o2)cc1S(=O)(=O)Nc1ccc(C)c(F)c1 | x | u | n | 5.8µM | x | 5.8µM
COc1ccc(C(=O)c2c(C)oc3ccc(O)cc23)cc1 | n | n | n | n | n | n
CCOC1=C2CN(S(=O)(=O)c3ccc(C)cc3)C(c3cccc(Cl)c3)CC2N(S(=O)(=O)c2ccc(Cl)cc2)C(c2ccccc2)C1 (centres undefined) | n | x | x | n | n | 5.17µM
CN(c1ccccc1)S(=O)(=O)c1ccc(NC(=O)c2nc(S(C)(=O)=O)ncc2Cl)cc1 | 11.6µM | 15.8µM | 14.1µM | u | u | u
Cc1cc(Cl)ccc1NC(=O)CS(=O)(=O)c1cccc2nsnc12 | x | n | n | u | x | n
Cc1sc2ncnc(N3CCC(C(=O)Nc4ccc(Cl)cc4Cl)CC3)c2c1C | n | n | u | n | n | n
C=C1C(=O)[C@]23C[C@H]1CCC2[C@@]1(C)C(C[C@@H]3O)[C@](C)(C(=O)OC)CC[C@@H]1O (some centres undefined) | 2.3µM | x | 1.6µM | n | 2.3µM | 13µM
O=C(c1ccc(Cl)cc1)c1oc2ccccc2c1CS(=O)c1ccccc1 (centres undefined) | n | n | u | 5.17µM | n | n
FC(F)(F)c1cccc(NC(=S)NC2CCCC2)c1 | n | n | n | u | n | 18.4µM
COc1ccc(C(=O)C[n+]2cn(C(F)F)c3ccccc32)c(F)c1 | u | n | n | n | 20.6µM | n
CCOC(=O)c1ccc(NC(=O)c2c(-c3c(F)cccc3Cl)noc2C)cc1 | x | n | n | n | x | u
Cc1cc(C)c(S(=O)(=O)N2CCC(N3CCN(Cc4ccccc4)C(=O)C3=O)CC2)c(C)c1 | x | n | n | u | x | n
COc1ccc(-n2nc3cc(C)c(NC(C)=O)cc3n2)cc1 | n | n | 8.9µM | n | n | n
CCCCCn1c(NC(=O)c2ccco2)c(S(=O)(=O)c2ccc(C)cc2)c2nc3ccccc3nc21 | u | n | n | 18µM | u | n
COCC(=O)Nc1cc(C(=O)N2CCCOc3c(cccc3OC)C2)c2c(c1)nc(C1CCC1)n2C | x | n | x | x | x | x
COc1ccccc1-c1nn(CCC(=O)Nc2ccc(C)cc2)c2nc(C)cc(C)c12 | x | n | n | u | x | n
COc1cc(CN2CCCC(c3nc(-c4ccncc4)ncc3-c3ccccc3)C2)ccc1O (centres undefined) | x | n | x | x | x | x
COc1ccc2c(Sc3ccc(C)cc3)c(C(=O)NCc3ccc(F)cc3)[nH]c2c1 | x | n | n | n | x | n
SMILES | HT1080 IDH1KD tx | S2 tox | ATXN2 expr inh | KB-V1 cytotox | HT1080-NT tox | KB-3-1 cytotox
O=c1[nH]c2cc3c(cc2cc1CN(Cc1nnnn1C1CCCC1)C1CCCC1)OCCO3 | n | n | n | n | n | 23.1µM
Cc1ccc(S(=O)(=O)N2CCN(C(=O)c3cc(C4CC4)nc4c3cnn4C(C)C)CC2)cc1 | n | x | x | n | n | u
FC(F)(F)c1cccc(NC(=S)NCCN2CCOCC2)c1 | n | n | n | n | n | n
COc1cccc(C(=O)NCC2Cc3cccc(-c4nc(C)cnc4C)c3O2)c1OC (centres undefined) | x | n | x | x | x | x
COC(=O)c1[nH]c2c(c1C)C(=O)CC(c1cc(OC)ccc1OC)C2 (centres undefined) | 21µM | u | n | 5.2µM | u | 3.7µM
Cc1cccc(CNC(=O)c2cnn(-c3nccc(-c4cc5ccccc5o4)n3)c2C2CC2)n1 | x | n | x | x | x | x
